Data: PubChem BioAssay (NCI)
Compounds without any hit were thinned out: in the full panel of roughly 79,000, 15% have a hit. Unmarked numbers belong to inactive results. Calls of active or inactive are those of the source. Rule as the data show it: active = growth inhibition above about 70%; inactive = the rest.

Key:
[1] = NCI Yeast Anticancer Drug Screen. Data for the rad50 strain (AID 155);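 also: 0% = growth of vehicle-only cultures of the same strain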; conditions: S. cerevisiae rad50 strain growth inhibition, stronger effect = higher value
Summary of the method: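 Compounds were tested on a yeast strain with an engineered DNA damage repair alteration; the reported value is growth inhibition normalised to vehicle treatment.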

[2] = NCI Yeast Anticancer Drug Screen. Data for the mec2-1 strain (AID 157); conditions: S. cerevisiae mec2-1 strain, stronger effect = higher value
Summary of the method: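 Each compound was tested on mec2-1 yeast, a strain altered in DNA damage repair or cell cycle control. Growth inhibition is reported relative to vehicle.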

[3] = NCI Yeast Anticancer Drug Screen. Data for the sgs1 mgt1 strain (AID 161);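 also: 0% = growth of cultures given vehicle only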; conditions: S. cerevisiae sgs1 mgt1 strain, stronger effect = higher value
Summary of the method: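 Inhibition of yeast growth, normalised to vehicle-treated controls, is reported for a strain bearing genetic alterations in DNA damage repair.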

[4] = NCI Yeast Anticancer Drug Screen. Data for the cln2 rad14 strain (AID 165);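 also: 0% = growth equal to vehicle treated cultures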; conditions: S. cerevisiae cln2 rad14 strain, stronger effect = higher value
Summary of the method: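 Test compounds were added to cln2 rad14 yeast cultures; inhibition of growth was then determined by comparison with vehicle treatment.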

[5] = NCI Yeast Anticancer Drug Screen. Data for the bub3 strain (AID 167); conditions: S. cerevisiae bub3 mutant strain, stronger effect = higher value
Summary of the method: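 Growth of a checkpoint-deficient yeast mutant is measured after compound exposure. Values represent inhibition relative to vehicle.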

[6] = NCI Yeast Anticancer Drug Screen. Data for the mlh1 rad18 strain (AID 175); conditions: S. cerevisiae mlh1 rad18 strain growth inhibition, stronger effect = higher value
Summary of the method: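 Inhibition values reflect reduced growth of mutant yeast versus vehicle-treated controls following compound exposure; the mutations affect DNA damage repair.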

[7] = at 5.0 µM (retest, dose inferred, filed as 0.5)
[8] = at 50.0 µM (retest, dose inferred, filed as 5.0)

Row | SMILES | growth inhibition [1, 7] | growth inhibition [1, 8] | growth inhibition ([1]; at 50.0 µM) | growth inhibition [2, 7] | growth inhibition [2, 8] | growth inhibition ([2]; at 50.0 µM) | growth inhibition [3, 7] [%] | growth inhibition [3, 8] | growth inhibition ([3]; at 50.0 µM) | growth inhibition [4, 7] | growth inhibition [4, 8] | growth inhibition ([4]; at 50.0 µM) | growth inhibition [5, 7] | growth inhibition [5, 8] | growth inhibition ([5]; at 50.0 µM) | growth inhibition [6, 7] | growth inhibition [6, 8] | growth inhibition ([6]; at 50.0 µM)
1 | CCOC(=O)c1c(O)c(C)c(=O)n2c1[nH]c1cc(C)c(C)cc12 | -1% | 12% | -6.75% | 10% | 33% | -6.85% | 12 | 29% | -6.5% | -4% | 2% | -21.3% | -6% | 14% | -43.9% | -4% | 38% | -10.6%
2 | CCCCn1cnc2c(SCc3ccccc3[N+](=O)[O-])nc(N)nc21 | 1% | -2% | 94.9% (active) | -2% | 1% | 98.2% (active) | 1 | 2% | 96.9% (active) | -15% | -27% | 90.4% (active) | 1% | 30% | 98.7% (active) | 3% | 3% | 96.7% (active)
3 | Cc1ccc(SCc2ccc(Cl)cc2Cl)nn1 | -1% | 64% | 96.8% (active) | -16% | 85% (active) | 94% (active) | -4 | 85% (active) | 82.8% (active) | 0% | 20% | 25.9% | 12% | 61% | 93.8% (active) | -3% | 78% (active) | 94% (active)
4 | CCOc1c(N=Nc2ccccc2Cl)c(-c2ccccc2)nn1C(=S)S | -1% | 20% | 52.7% | -4% | 24% | 57.6% | -2 | -70% | 28.8% | -7% | 27% | 48.5% | 3% | 64% | 78.5% (active) | -2% | 31% | 42.9%
5 | CS/C(=N\C(=S)Nc1ccccc1)Nc1ccccc1 | 0% | 95% (active) | 99.2% (active) | 25% | 94% (active) | 99.4% (active) | 38 | 97% (active) | 96.3% (active) | 22% | 96% (active) | 97.3% (active) | 34% | 98% (active) | 99% (active) | 22% | 95% (active) | 98.1% (active)
6 | COc1ccc(C(=O)CC(=O)c2ccccc2)cc1 | 1% | 99% (active) | -6.2% | -1% | 99% (active) | 17.8% | 2 | 99% (active) | 20.4% | -15% | 99% (active) | -17.3% | 24% | 99% (active) | 80% (active) | 0% | 99% (active) | 14.1%
7 | CN(Cc1cnc2nc(N)nc(N)c2n1)c1ccc(C(=O)NC(CCC(=O)O)C(=O)O)c(Cl)c1Cl (configuration not stated) | -4% | 79% (active) | 94.2% (active) | 41% | 98% (active) | 98.2% (active) | -5 | 55% | 85.5% (active) | -8% | -13% | -11.2% | -21% | 64% | 77.5% (active) | 13% | 82% (active) | 88.2% (active)
8 | O=C1C2=C(c3ccccc31)C(c1ccccc1Cl)NC(=S)N2 (configuration not stated) | -5% | 11% | 82.2% (active) | -11% | 13% | 39.3% | -18 | -4% | 78.5% (active) | 20% | 40% | 63.4% | 14% | 60% | 70% (active) | -8% | 40% | 74.8% (active)
9 | Cc1nn(CCO)c(=O)c(C#N)c1C | 1% | 17% | 66.2% | 5% | 16% | 49% | 2 | 14% | 61.7% | -1% | -5% | 11.7% | 19% | 77% (active) | 34.1% | 5% | 30% | 50.5%
10 | CCOC(=O)Cn1c(=O)c2nc(SC)sc2n(-c2ccc(C)cc2)c1=S | -3% | -1% | -4.9% | -1% | -10% | -6.25% | 0 | 6% | 27.1% | 14% | 17% | 34% | 1% | 9% | -10.4% | 2% | 12% | -19%
11 | CC(c1ccc2ccccc2c1)c1c(F)cccc1C(=O)O (configuration not stated) | 2% | 50% | 98.7% (active) | 0% | 54% | 98.3% (active) | 0 | 12% | 97.2% (active) | -4% | 64% | 98.6% (active) | -9% | 41% | 97.6% (active) | -16% | 61% | 98.5% (active)
12 | CC(C)CN(CC(C)C)CN1C(=O)/C(=C/c2ccc([N+](=O)[O-])cc2)SC1=S | 16% | 53% | 63.2% | 8% | 61% | 40.3% | 11 | 59% | 67.7% | 37% | 44% | 46.9% | 4% | 37% | 41.2% | 26% | 66% | 71.2% (active)
13 | O=C1C(Cl)=C(c2ccc([N+](=O)[O-])cc2)C(=O)c2c(O)cccc21 | 79% (active) | 95% (active) | 90% (active) | 100% (active) | 99% (active) | 93.3% (active) | 28 | 95% (active) | 91.7% (active) | 82% (active) | 97% (active) | 90% (active) | 99% (active) | 94% (active) | 90.8% (active) | 99% (active) | 97% (active) | 88.3% (active)
14 | O=C(/C(=C/c1ccc2c(c1)OCO2)c1ccccc1)c1ccc(OCCN2CCCC2)cc1 | -2% | -4% | 34.9% | 3% | -8% | 58.5% | -3 | -16% | 31.1% | -2% | -8% | 12.8% | -7% | -1% | 3.45% | 5% | 19% | 7.35%
15 | CCNc1ccccc1C | 3% | 91% (active) | 98.7% (active) | -1% | 88% (active) | 98.2% (active) | -2 | 86% (active) | 97% (active) | 2% | 97% (active) | 96.4% (active) | 7% | 82% (active) | 97.7% (active) | 3% | 97% (active) | 98.3% (active)
16 | CN(C)C1=C(Cl)C(=O)c2ccccc2C1=O | 12% | 93% (active) | 47.7% | 14% | 87% (active) | 45.6% | 14 | 93% (active) | 44.9% | 11% | 60% | 34.8% | 14% | 96% (active) | 82% (active) | 15% | 87% (active) | 42.4%
17 | O=C(CCCl)Nc1ccc(CCC(=O)c2ccccc2NC(=O)CCCl)cc1 | -10% | 23% | 69.2% | -9% | -4% | 64.4% | -7 | 59% | 81.8% (active) | -24% | -22% | 27.9% | -8% | 19% | 10.8% | -11% | -6% | 54.3%
18 | COC(=O)c1nnn(-c2ccc(Cl)cc2Cl)c1C(=O)c1ccc(Cl)c(Cl)c1 | 11% | 99% (active) | 98.3% (active) | 2% | 99% (active) | 95.5% (active) | 4 | 99% (active) | 99% (active) | 11% | 98% (active) | 92.1% (active) | 17% | 99% (active) | 95.8% (active) | 19% | 99% (active) | 98.7% (active)
19 | CCOC(=O)c1c(NC(=O)CBr)sc(C)c1C | 8% | 48% | 21.2% | -3% | 64% | 7.8% | 10 | 74% (active) | 32.9% | 0% | 18% | -28.4% | 5% | 65% | 38.1% | 7% | 69% | 21.8%
